HCV inh: HCV inhibition. Potency, µM (doses to about 41.8 µM), usual class: inhibitors. actives 3.4% (n = 340,000). AID 651820. Huh7.5.1 HCVcc-Cre infection, luciferase reporter, 44 h; active = well fitted inhibition curve with a large enough effect; inconclusive = small, poorly fitted or top-dose-only effect, or another doubt; inactive = no such curve, though single readings can be large or run the other way
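Infectious HCVcc-Cre (~0.5 moi) was added to cells just after compound, with cells seeded 4 h earlier at 1,000 per well. Luciferase activity after 44 h culture reported infection; substrate was incubated 15 min at room temperature before reading.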
LASV entry inh: Lassa virus entry inhibition | actives 1.2% (n = 300,000) | AID 540256 | Potency, µM (titrated, usually from 37.9 µM), usual class: inhibitors | Lassa virus pseudotype entry inhibition, cell reporter; calls by dose curve; tested in HEK293 cells; note: nearly all actives have a fitted effect of over 50% in size
VACV Venus inh: inhibitors of vaccinia virus (Venus reporter) | actives 0.46% (n = 330,000) | AID 720580 | Vaccinia virus Venus reporter expression, fluorescence | Potency, µM (top dose mostly 36.5 µM), actives largely listed as inhibitors; calls by dose curve; tested in A549 cells; note: nearly all actives have a fitted effect of over 30% in size
HCMV antiviral: human cytomegalovirus inhibition | HFF cells, HCMV-luciferase reporter, 72 h; active compounds read low | activity change, negative = inhibition, % at 57.5 µM | actives 4.5% (n = 410,000); in the data active = activity change below about -60%; inconclusive = no clear call, values can overlap the other calls; inactive = above about -39%
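Compounds were evaluated in HFFs infected with an HCMV luciferase reporter virus (MOI 1 PFU/cell). Luciferase in lysates collected 72 h post infection served as the replication measure.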
Marburg entry inh: blocks Marburg virus binding to or entry into cells. Marburg virus pseudotyped entry inhibition, cell reporter. Potency, µM (top dose mostly 37.8 µM), most hits filed as inhibitors. actives 1.8% (n = 300,000). AID 540276; calls by dose curve; tested in HEK293 cells
Vaccinia mCherry: vaccinia inhibition (mCherry reporter); Potency, µM (series often up to 36.5 µM), hits mostly inhibitors; Vaccinia virus mCherry reporter infection, fluorescence; actives 0.63% (n = 310,000); AID 720579; calls by dose curve; tested in A549 cells; note: nearly all actives have a fitted effect of over 35% in size
Of the large screens only hits and unclear results are named; the others gave an inactive call. Shown are actives, neighbours in structure and some others; about 7.8% of the full set was active somewhere.

Cc1ccc(C)c2sc(N3CCN(C(=O)c4ccc([N+](=O)[O-])o4)CC3)nc12	HCV inh inconclusive, LASV entry inh inconclusive, VACV Venus inh inconclusive, Marburg entry inh 12.6µM, Vaccinia mCherry inconclusive
COc1c2ccc(OCC/C(C)=C/C(=O)C=C(C)C)cc2nc2occc12	VACV Venus inh inconclusive, HCMV antiviral -101 (no result: LASV entry inh, Marburg entry inh)
O=C(O)Cn1c(O)c(C2=c3ccccc3=NC2=O)sc1=O	none (no result: LASV entry inh, VACV Venus inh, Marburg entry inh, Vaccinia mCherry)
Cc1ccc(OCCn2cnc3cc([N+](=O)[O-])ccc3c2=O)cc1	none
Cc1ccc(Nc2nc(N/N=C\c3ccc4c(c3)OCO4)nc(N3CCOCC3)n2)cc1	HCV inh 11.2µM, LASV entry inh inconclusive, VACV Venus inh inconclusive, HCMV antiviral inconclusive, Marburg entry inh inconclusive, Vaccinia mCherry inconclusive
COc1ccccc1-c1cncnc1NCCN1CCOCC1	none (no result: HCV inh, LASV entry inh, HCMV antiviral, Marburg entry inh)
CC1(C)Oc2ccc3ccc(=O)oc3c2/C(=C/Nc2ccc(O)cc2)C1=O	HCV inh inconclusive, LASV entry inh inconclusive, VACV Venus inh inconclusive, HCMV antiviral -85, Marburg entry inh inconclusive
COc1ccc2c3c(n(C)c2c1)[C@H](CO)N(C(C)=O)CC31CCN(C(=O)C2CCOCC2)CC1	none (no result: HCV inh, LASV entry inh, VACV Venus inh, Marburg entry inh, Vaccinia mCherry)
CCc1ccc(C(=O)Cn2ncc(Cl)c(Cl)c2=O)cc1	HCV inh inconclusive, LASV entry inh inconclusive, HCMV antiviral -107, Marburg entry inh inconclusive (no result: Vaccinia mCherry)
Cc1oc2ccc(O)c(CN3CCN(C)CC3)c2c1C(=O)Nc1cccc(Cl)c1C	none (no result: HCV inh)
Cc1ccc(Cn2ncc(Cl)c(Cl)c2=O)cc1	HCV inh 11µM, LASV entry inh inconclusive, VACV Venus inh inconclusive, Marburg entry inh inconclusive
CC(SCc1ccccc1)C(=O)N/N=C/c1ccc(OCC(=O)NCc2ccco2)cc1 (stereo unspecified)	HCV inh 11µM, LASV entry inh inconclusive, VACV Venus inh inconclusive, Marburg entry inh inconclusive
O=S(=O)(c1ccc(S(=O)(=O)N2CCN(Cc3ccccc3)CC2)cc1)N1CCOCC1	none (no result: HCV inh, LASV entry inh, VACV Venus inh, HCMV antiviral, Vaccinia mCherry)
NC(=O)c1c(NC(=O)C2CCCO2)sc2c1CCC2 (stereo unspecified)	HCV inh inconclusive (no result: VACV Venus inh, Vaccinia mCherry)
CN1CCN(C2=C(NS(=O)(=O)c3cccs3)C(=O)c3ccccc3C2=O)CC1	HCV inh 11µM, LASV entry inh inconclusive, VACV Venus inh 10µM, Marburg entry inh inconclusive, Vaccinia mCherry 18µM
CC(=O)Nc1cccc(NC(=O)c2cc3c(=O)n4cccc(C)c4nc3n2C)c1	HCMV antiviral inconclusive (no result: HCV inh, Marburg entry inh)
Cn1c(O)c(C2=c3ccccc3=NC2=O)sc1=Nc1ccc(Cl)cc1	HCMV antiviral -67, Marburg entry inh inconclusive (no result: VACV Venus inh, Vaccinia mCherry)
COc1cc2ccccc2cc1C(=O)Nc1cc(C)ccn1	HCV inh 13µM, Marburg entry inh inconclusive
O=C(Nc1cccnc1)c1c(F)c(F)c(F)c(F)c1F	none
O=S(=O)(c1ccc(Br)cc1)c1nc(-c2cccs2)oc1SCc1ccccc1F	none (no result: HCV inh)
CCCCOc1ccc(CNn2c(C)nc3ccccc3c2=O)cc1	HCV inh 10µM, HCMV antiviral inconclusive, Marburg entry inh inconclusive
Cc1ccc(NC(=O)c2cc3c(=O)n(Cc4cccnc4)ccc3nc2C)cc1F	none (no result: HCV inh, Marburg entry inh)
CCOC(=O)N1CCN(S(=O)(=O)c2ccc(C(=O)NNc3nc4cc(C)cc(C)c4s3)cc2)CC1	HCV inh 3.55µM, LASV entry inh inconclusive, VACV Venus inh inconclusive, Marburg entry inh 20.6µM, Vaccinia mCherry 12.6µM (no result: HCMV antiviral)
CN(C)CCNS(=O)(=O)c1ccc(N2CCN(c3ccc(F)cc3)CC2)c([N+](=O)[O-])c1	HCV inh 10µM, LASV entry inh inconclusive, VACV Venus inh inconclusive, HCMV antiviral -76.1, Marburg entry inh 18.4µM
O=C(Nc1ccc(N2CCCC2)c(S(=O)(=O)Nc2cccc(C(F)(F)F)c2)c1)c1cccs1	HCV inh inconclusive, LASV entry inh inconclusive, VACV Venus inh inconclusive, HCMV antiviral inconclusive, Marburg entry inh 1.41µM, Vaccinia mCherry inconclusive
CN(C)C(=O)c1nc2ccccc2s1	LASV entry inh inconclusive, Marburg entry inh inconclusive
Cn1ccc(C(=O)NCC2CCC3(CCN(Cc4cc(F)cc(F)c4)CC3)O2)n1 (stereo unspecified)	none (no result: HCV inh, LASV entry inh, HCMV antiviral, Marburg entry inh)
COc1cccc(/C=C2\SC(=S)N(CCCC(=O)N3CCCC3)C2=O)c1	HCV inh inconclusive, VACV Venus inh inconclusive, HCMV antiviral -112, Marburg entry inh inconclusive, Vaccinia mCherry inconclusive
Cc1ccc(C)c2sc(N3CCN(C(=O)C(C)(C)C)CC3)nc12	none (no result: HCV inh, Marburg entry inh)
CCOc1ccc(-n2nc(CO)c(C(=O)NCC(c3ccccc3)c3ccccc3)n2)cc1	none (no result: HCV inh)
CCCCN(CC)C(=O)CSc1nc2ccccc2c(=O)n1CC1COc2ccccc2O1 (stereo unspecified)	HCV inh 10µM, HCMV antiviral inconclusive, Marburg entry inh inconclusive (no result: VACV Venus inh, Vaccinia mCherry)
O=C(NC[C@H]1CCCO1)c1cccc2c1C(=O)c1ccc(-c3ccc(F)cc3OCc3ccccc3)cc1S2(=O)=O	HCV inh 10µM, VACV Venus inh inconclusive, Vaccinia mCherry inconclusive (no result: LASV entry inh, Marburg entry inh)
O=C1C(NS(=O)(=O)c2cccs2)=C(N2CCOCC2)C(=O)c2ccccc21	LASV entry inh inconclusive, HCMV antiviral inconclusive, Vaccinia mCherry inconclusive
CC(=O)OC[C@H]1O[C@H](C#CC(C)(C)C)C=C[C@@H]1OC(C)=O	none (no result: HCV inh, LASV entry inh, VACV Venus inh, HCMV antiviral, Vaccinia mCherry)
O=C(O)c1cccc(Br)c1	HCV inh 0.794µM (no result: LASV entry inh, Marburg entry inh)

Screens from PubChem.
